Data reported in PubChem BioAssay (NCI).
This is part of a sample that, as a whole, favours compounds with a hit. Of some 79,000 tested, about 15% had one in any assay. Values without a mark were called inactive. Cut-off read from the data, not from the text of the source: active = growth inhibition above about 70%; inactive = the rest.

Assay: NCI Yeast Anticancer Drug Screen. Data for the sgs1 strain (AID 173);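 note: 0% = growth of vehicle-only control cultures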
Settings: S. cerevisiae sgs1 mutant, at 11.0 µM, hits give high values
In short: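 Treat defined-mutant yeast with compound; measure growth; calculate inhibition relative to vehicle-treated cells.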

Question: Which growth inhibition does the source give for COc1ccc(/C=C2\SC(=S)N(/C=C/c3nc4ccccc4[nH]c3=O)C2=O)cc1OC here?
Answer: The growth inhibition was 43%.

Question: With N#CN=Nc1cc(Cl)c(N=NC#N)cc1Cl as the compound, how does the growth inhibition read?
Answer: Its growth inhibition is -13%.

Question: For Cc1ccc(S(=O)(=O)Oc2cc(Cl)c(Cl)cc2Cl)cc1, which growth inhibition is on record?
Answer: Its growth inhibition is -18%.

Question: With c1ccc2c(c1)Oc1cccc3cccc-2c13 as the compound, how does the growth inhibition read?
Answer: The growth inhibition was 13%.

Question: With O=C(c1ccc(Cl)cc1Cl)C(Cl)Cl as the compound, how does the growth inhibition read?
Answer: The growth inhibition was 14%.

Question: With CC(C)C1=CCC2C(=C1)CCC1C(C)(C(=O)O)CCCC21C (stereo unspecified) (tested in a mixture with another compound) as the compound, how does the growth inhibition read?
Answer: Its growth inhibition is 23%.

Question: Which growth inhibition does the source give for COc1cc(/C=C2\CCc3ccccc3C2=O)cc(OC)c1OC here?
Answer: Its growth inhibition is 24%.

Question: With CC(=O)[O][Bi]([c]1ccccc1)[c]1ccccc1 as the compound, how does the growth inhibition read?
Answer: Its growth inhibition is 46%.

Question: With S=C(N/N=C/c1ccccn1)Nc1ccc(Cl)cc1 as the compound, how does the growth inhibition read?
Answer: The growth inhibition was -2%.

Question: With COc1cc(CC2CC(c3ccc4c(c3)OCO4)OC2=O)cc(OC)c1OC (stereo unspecified) as the compound, how does the growth inhibition read?
Answer: The growth inhibition was -2%.

Question: With CNC1C(OC2C(OC3C(O)C(O)C(N=C(N)N)C(O)C3N=C(N)N)OC(C)C2(O)CO)OC(CO)C(O)C1O (stereo unspecified) as the compound, how does the growth inhibition read?
Answer: The growth inhibition was 2%.

Question: For NNC(=O)CCc1ccc2ccc3ccccc3c2c1, which growth inhibition is on record?
Answer: The growth inhibition was 17%.

Question: With Oc1ccc2ccccc2c1C(c1ccc(Cl)cc1)c1c(O)ccc2ccccc12 as the compound, how does the growth inhibition read?
Answer: Its growth inhibition is -25%.

Question: For CCCCN(CCCC)CCSc1ccc(Cl)cc1, which growth inhibition is on record?
Answer: Its growth inhibition is 10%.

Question: For CCC(C)COC(=O)c1ccc(N=Cc2ccc(C=Nc3ccc(C(=O)OCC(C)CC)cc3)cc2)cc1 (stereo unspecified), which growth inhibition is on record?
Answer: Its growth inhibition is 2%.

Question: Which growth inhibition does the source give for CC1(C)C(=O)OC(n2cc(F)c(=O)[nH]c2=O)C1=O (stereo unspecified) here?
Answer: Its growth inhibition is -2%.
